Measurements from PubChem BioAssay (NCI).
About 79,000 compounds went through this panel and 15% of them were active in at least one assay; those are over-represented in the sample as a whole. A number with no mark means an inactive call. The source made the active and inactive calls. No stated cut-off is given here; in the data, active means growth inhibition above about 70%; inactive means the rest.

Assay: NCI Yeast Anticancer Drug Screen. Data for the sgs1 mgt1 strain (AID 161);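 further: 0% = growth of cultures given vehicle only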
Settings: S. cerevisiae sgs1 mgt1 strain, at 50.0 µM, stronger effect = higher value
Outline: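 This yeast growth screen uses a strain with defined DNA-repair lesions; compound-treated growth is compared with vehicle-treated growth.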

Row | SMILES | growth inhibition
1 | O=C(NSNc1ccccc1)c1ccccc1 | -7.6%
2 | COC(OC)(c1ccccc1)c1ccccc1 | -33%
3 | COC(=O)Cc1ccc2c(c1)Sc1ccc(CC(=O)OC)cc1N2C | -10.1%
4 | O=C(NCCCl)NCc1cccc2c1CCCC2 | -3.85%
5 | NCCNC(=O)c1ccccc1 | 0.75%
6 | NC(CCC(=O)NC1(C(=O)O)C2CC3CC(C2)CC1C3)C(=O)O (centres undefined) | -5%
7 | O=C(CC(O)(C(F)(F)Cl)C(F)(F)Cl)c1cccc([N+](=O)[O-])c1 | 81.5% (active)
8 | CC(=O)Nc1ccc(/C=N/NC(N)=O)cc1 | 19.8%
9 | CC1(C)OC2OC(C(O)COC(=O)c3ccccc3)C(Cl)C2O1 (centres undefined) | -1.6%
10 | Cc1ccc(C2[C@H]3C(=O)N(c4ccc(Cc5ccc(N6C(=O)[C@@H]7ON(c8ccccc8)C(c8ccc(C)cc8)[C@@H]7C6=O)cc5)cc4)C(=O)[C@H]3ON2c2ccccc2)cc1 (some centres undefined) | -8.1%
11 | CN(C)CCOc1cccc(OCCN(C)C)n1 | 3.2%
12 | Cc1ccc(-c2cc(-c3ccco3)nc(N)n2)o1 | 10.6%
13 | N#CCCOCC(COCCC#N)(COCCC#N)COCCC#N | -7.55%
14 | CCC(CC)c1ccc2ccccc2c1 | -11.6%
15 | COC1C=CC2OC(c3ccccc3)OCC2O1 (centres undefined) | -9.6%
16 | Clc1ccc(N=Nc2ccccc2)cc1 | 4.4%
17 | COc1ccc(/C=C2\N=C(c3ccccc3)N(Nc3nnc(NN4C(=O)/C(=C/c5ccc(OC)cc5)N=C4c4ccccc4)c4ccccc34)C2=O)cc1 | 1.65%
18 | Cc1ccc(S(=O)(=O)N2CCCCC2)cc1 | 38.3%
19 | CC(=O)Oc1ccc(OC(C)=O)c2cc3ccccc3cc12 | -32.9%
20 | Cc1ccc(N2C(=O)/C(=C/c3ccc(N(CCC#N)CCC#N)cc3C)N=C2c2cc([N+](=O)[O-])ccc2Cl)cc1 | 32.6%

Row | SMILES | growth inhibition
21 | CC1=[N+]([O-])C2(CCCC2)N(O)C1(C)C | 9.7%
22 | COC(=O)c1nc(N)nc(C(=O)OC)c1C(=O)c1c(C)[nH]c2ccccc12 | -36.9%
23 | COC1(c2ccccc2)N=C(c2ccc([N+](=O)[O-])cc2)OC1(C)C (centres undefined) | 6.1%
24 | NC(=O)c1ccc(Cl)cc1C(N)=O | 7.1%
25 | CC1SC2(C(=O)Nc3ccccc32)N(c2ccc(Cl)cc2)C1=O (centres undefined) | -12.4%
26 | COC/N=C(\NC#N)NCOC | 9.5%
27 | Nc1cccc2c1C(=O)c1cccc(Nc3ccc4c(c3)C(=O)c3ccccc3C4=O)c1C2=O | 5.55%
28 | CCc1cc(Cl)c(O)c(Cl)c1 | 6.2%
29 | CN(C)c1ccc(/C=c2\[nH]c(=O)/c(=C\c3ccc(N(C)C)cc3)[nH]c2=O)cc1 | 12.2%
30 | COc1cc(CCl)c(OC)cc1Cl | -1.4%
31 | COC(=O)c1c(O)ccc(O)c1C(=O)OC | -13.6%
32 | O=C(CC(=O)N1N=C(n2ccc3ccccc32)CC1c1ccccc1)Nc1ccccc1Cl (centres undefined) | -3.5%
33 | CCN(CC)CCCC(C)Nc1ccnc2ccc3nn(C)nc3c12 (centres undefined) | -15.2%
34 | OCCN(CCO)c1nc(N(CCO)CCO)nc(N(CCO)CCO)n1 | 20.2%
35 | COC1=NCc2ccccc2-c2ccccc21 | -17.9%
36 | COC1CCCC2CC3=C(CCCC3)OC21 (centres undefined) | 5.1%
37 | COc1ccc2cc1Oc1ccc(cc1)CC1=NCCc3cc(OC)c(OC)c(c31)Oc1cc3c(cc1OC)CCN(C)C3C2 (centres undefined) | -12.4%
38 | COc1ccc(C=O)c(C(=O)O)c1OC | -2.8%
39 | C=CC1(c2ccc3ccccc3c2)OCC(CC)(CC)CO1 | -3.6%

Assay: NCI Yeast Anticancer Drug Screen. Data for the cln2 rad14 strain (AID 165);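 further: 0% = growth equal to vehicle treated cultures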
Settings: S. cerevisiae cln2 rad14 strain, at 50.0 µM, stronger effect = higher value
Outline: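 Yeast strain cln2 rad14, bearing defects in cell cycle control and DNA repair, serves as the test system; values reflect growth inhibition compared with vehicle.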

Row | SMILES | growth inhibition
40 | O=C(NSNc1ccccc1)c1ccccc1 | -69.7%
41 | COC(OC)(c1ccccc1)c1ccccc1 | -11.1%
42 | COC(=O)Cc1ccc2c(c1)Sc1ccc(CC(=O)OC)cc1N2C | -18.2%
43 | O=C(NCCCl)NCc1cccc2c1CCCC2 | -26.4%
44 | NCCNC(=O)c1ccccc1 | 17.3%
45 | NC(CCC(=O)NC1(C(=O)O)C2CC3CC(C2)CC1C3)C(=O)O (centres undefined) | -18%
46 | O=C(CC(O)(C(F)(F)Cl)C(F)(F)Cl)c1cccc([N+](=O)[O-])c1 | 72.5% (active)
47 | CC(=O)Nc1ccc(/C=N/NC(N)=O)cc1 | 8.55%
48 | CC1(C)OC2OC(C(O)COC(=O)c3ccccc3)C(Cl)C2O1 (centres undefined) | -5.5%
49 | Cc1ccc(C2[C@H]3C(=O)N(c4ccc(Cc5ccc(N6C(=O)[C@@H]7ON(c8ccccc8)C(c8ccc(C)cc8)[C@@H]7C6=O)cc5)cc4)C(=O)[C@H]3ON2c2ccccc2)cc1 (some centres undefined) | 26.9%
50 | CN(C)CCOc1cccc(OCCN(C)C)n1 | 1.1%
51 | Cc1ccc(-c2cc(-c3ccco3)nc(N)n2)o1 | 4.3%
52 | N#CCCOCC(COCCC#N)(COCCC#N)COCCC#N | 10%
53 | CCC(CC)c1ccc2ccccc2c1 | -19.6%
54 | COC1C=CC2OC(c3ccccc3)OCC2O1 (centres undefined) | -35%
55 | Clc1ccc(N=Nc2ccccc2)cc1 | -14.7%
56 | COc1ccc(/C=C2\N=C(c3ccccc3)N(Nc3nnc(NN4C(=O)/C(=C/c5ccc(OC)cc5)N=C4c4ccccc4)c4ccccc34)C2=O)cc1 | 8.7%
57 | Cc1ccc(S(=O)(=O)N2CCCCC2)cc1 | -26.1%
58 | CC(=O)Oc1ccc(OC(C)=O)c2cc3ccccc3cc12 | -6.6%
59 | Cc1ccc(N2C(=O)/C(=C/c3ccc(N(CCC#N)CCC#N)cc3C)N=C2c2cc([N+](=O)[O-])ccc2Cl)cc1 | 35.2%

Row | SMILES | growth inhibition
60 | CC1=[N+]([O-])C2(CCCC2)N(O)C1(C)C | 19.5%
61 | COC(=O)c1ccccc1C1CN=NC12Cc1cccc(C)c1C2=O (centres undefined) | 43.1%
62 | COC(=O)c1nc(N)nc(C(=O)OC)c1C(=O)c1c(C)[nH]c2ccccc12 | -30.1%
63 | COC1(c2ccccc2)N=C(c2ccc([N+](=O)[O-])cc2)OC1(C)C (centres undefined) | 38%
64 | NC(=O)c1ccc(Cl)cc1C(N)=O | -24.1%
65 | CC1SC2(C(=O)Nc3ccccc32)N(c2ccc(Cl)cc2)C1=O (centres undefined) | 23.9%
66 | COC/N=C(\NC#N)NCOC | 14%
67 | Nc1cccc2c1C(=O)c1cccc(Nc3ccc4c(c3)C(=O)c3ccccc3C4=O)c1C2=O | 47.9%
68 | CCc1cc(Cl)c(O)c(Cl)c1 | -0.15%
69 | CN(C)c1ccc(/C=c2\[nH]c(=O)/c(=C\c3ccc(N(C)C)cc3)[nH]c2=O)cc1 | 14.6%
70 | COc1cc(CCl)c(OC)cc1Cl | -35.6%
71 | COC(=O)c1c(O)ccc(O)c1C(=O)OC | -16.6%
72 | O=C(CC(=O)N1N=C(n2ccc3ccccc32)CC1c1ccccc1)Nc1ccccc1Cl (centres undefined) | 29.7%
73 | CCN(CC)CCCC(C)Nc1ccnc2ccc3nn(C)nc3c12 (centres undefined) | 2.25%
74 | OCCN(CCO)c1nc(N(CCO)CCO)nc(N(CCO)CCO)n1 | 31.5%
75 | COC1=NCc2ccccc2-c2ccccc21 | 8.55%
76 | COC1CCCC2CC3=C(CCCC3)OC21 (centres undefined) | -101%
77 | COc1ccc2cc1Oc1ccc(cc1)CC1=NCCc3cc(OC)c(OC)c(c31)Oc1cc3c(cc1OC)CCN(C)C3C2 (centres undefined) | 4.5%
78 | COc1ccc(C=O)c(C(=O)O)c1OC | 17.2%
79 | C=CC1(c2ccc3ccccc3c2)OCC(CC)(CC)CO1 | -4.7%
